Assay results: PubChem BioAssay (NCI)
About 83,000 compounds went through this panel and 20% of them were active in at least one assay; those are over-represented in the sample as a whole.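 48-hour exposure, single concentration, 96-well plates; percent growth endpoint where 0 means no net growth. Active: below 10.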 Calls of active or inactive are those of the source.

Tests used:
Experiment in all cases: NCI-60 one-dose screen, 48 h (100 = growth as untreated, 0 = no growth, -100 = all killed)
Conditions in all cases: 10 µM
K-562 leukemia = system: K-562 leukemia
MDA-MB-231 breast = system: MDA-MB-231 breast
RXF 393 renal = system: RXF 393 renal
SF-295 CNS = system: SF-295 CNS
SF-539 CNS = system: SF-539 CNS
UACC-257 melanoma = system: UACC-257 melanoma
M14 melanoma = system: M14 melanoma
HCT-15 colon = system: HCT-15 colon
SF-268 CNS = system: SF-268 CNS

SMILES	growth (K-562 leukemia)	growth (MDA-MB-231 breast)	growth (RXF 393 renal)	growth (SF-295 CNS)	growth (SF-539 CNS)	growth (UACC-257 melanoma)	growth (M14 melanoma)	growth (HCT-15 colon)	growth (SF-268 CNS)
Oc1[nH]c2ccc(Cl)cc2c1/C=c1/ccc2c(c1)N=C(c1cc(F)cc(F)c1)N=2	14.8% (inactive)	79.3% (inactive)	61.6% (inactive)	46.7% (inactive)	83.3% (inactive)	70.5% (inactive)	68.5% (inactive)	46.1% (inactive)	–
COc1cc(-c2cc(/C=C3\C(=O)Nc4ccc(Cl)cc43)[nH]n2)cc(OC)c1OC	8.43% (active)	52.4% (inactive)	69.2% (inactive)	46.9% (inactive)	45.1% (inactive)	18.7% (inactive)	5.02% (active)	7.21% (active)	38.2% (inactive)
COc1cc(NC(=O)CSc2nc3ccccc3c(=O)n2CCc2ccccc2)cc(OC)c1OC	–	-17% (active)	–	51.6% (inactive)	-50% (active)	39.2% (inactive)	41.9% (inactive)	89% (inactive)	13.9% (inactive)
O=C(Nc1ccncc1)C(=O)c1cn(S(=O)(=O)c2cccc(Cl)c2)c2ccccc12	19.8% (inactive)	87.4% (inactive)	89.2% (inactive)	55.8% (inactive)	67.3% (inactive)	78.1% (inactive)	47% (inactive)	49.2% (inactive)	80.9% (inactive)
CCCCCCCCCCCCCC[n+]1ccc(C(N)=O)cc1	9.07% (active)	-35.3% (active)	-52.4% (active)	-27.8% (active)	-3.7% (active)	9.72% (active)	-45.1% (active)	62.6% (inactive)	-12.5% (active)
